Compound activity as filed in PubChem BioAssay.
In the library only some 19% were active in any assay of this set; here they are far more common.
TDP1 cell CPT: growth inhibition of DT40 Tdp1-/-;hTDP1 cells with camptothecin (screen for TDP1 inhibitors); AID 686979; Potency, µM (titrated, usually from 46.2 µM), inactives show top-dose activity change, negative = growth inhibition, usual class: inhibitors; chicken DT40 Tdp1-/-;hTDP1 cells + 20 nM CPT, ATP luminescence, 48 h; hit rate 12% among 420,000; also: potency is read from the fitted curve at half-maximal effect; % is scaled to controls: 0 for no effect and ±100 for the full control effect; nearly all actives have a fitted effect of over 55% in size
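Cell growth measured by CellTiter-Glo luminescence after a minimum 48 h, 37 C compound exposure with 20 nM CPT in Tdp1-knockout DT40 cells stably expressing hTDP1, seeded 400/well; qHTS titration format.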
IL1B secr inh: inflammasome signaling inhibition, IL-1 beta readout | THP-1 LPS/ATP IL-1B secretion, AlphaLISA, 16 h; hits give low values | AID 743279 | activity change, % at 57.5 µM | hit rate 4.7% among 360,000; in the data active = activity change below about -50%; inconclusive = mostly about -30% to -49%; also: % is scaled to controls: 0 for no effect and ±100 for the full control effect
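THP-1 cells pretreated 1 hr with compounds (up to 57.5 uM final), then stimulated with LPS (250 ng/mL final) plus ATP (1.25 mM final); secreted IL-1B measured by AlphaLISA after 16 hr, decreased signal indicating inhibition.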
ASM inhibitor: human S-ASM enzyme inhibition; placental ASM, HMU-PC fluorogenic substrate, 60 min; AID 504937; Potency, µM (top dose mostly 57.5 µM), without a hit: at the top dose activity change, negative = inhibition, hits mostly inhibitors; hit rate 0.006% among 340,000; also: potency is read from the fitted curve at half-maximal effect
Target sequence (P17405 47-631 limits assumed): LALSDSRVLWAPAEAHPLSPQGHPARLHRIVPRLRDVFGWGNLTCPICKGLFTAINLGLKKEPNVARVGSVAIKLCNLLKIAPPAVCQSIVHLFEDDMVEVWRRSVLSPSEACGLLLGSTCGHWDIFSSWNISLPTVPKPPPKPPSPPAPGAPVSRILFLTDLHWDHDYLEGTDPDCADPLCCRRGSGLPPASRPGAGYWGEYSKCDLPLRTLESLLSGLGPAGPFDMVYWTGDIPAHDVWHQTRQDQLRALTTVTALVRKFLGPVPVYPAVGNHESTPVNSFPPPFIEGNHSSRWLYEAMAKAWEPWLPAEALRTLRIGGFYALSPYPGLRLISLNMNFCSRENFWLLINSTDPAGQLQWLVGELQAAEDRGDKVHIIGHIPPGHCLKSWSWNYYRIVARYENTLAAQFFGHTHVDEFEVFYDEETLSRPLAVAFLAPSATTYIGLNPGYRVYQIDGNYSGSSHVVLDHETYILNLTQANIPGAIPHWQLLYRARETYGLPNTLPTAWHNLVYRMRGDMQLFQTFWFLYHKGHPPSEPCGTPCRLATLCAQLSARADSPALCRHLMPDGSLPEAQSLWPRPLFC
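Human placenta-derived ASM preincubated with compound 10 min at room temperature, then reacted with 9 uM (final) fluorogenic HMU-PC substrate for 60 min at 37 C. Stop solution raises pH to 10; fluorescence read at Ex 386/Em 447 nm.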
TDP1 cell noCPT: qHTS for Inhibitors of human tyrosyl-DNA phosphodiesterase 1 (TDP1): qHTS in cells in absence of CPT; hit rate 15% among 420,000; Potency, µM (highest dose often 46.2 µM), for the others: top-dose activity change, negative = growth inhibition, usual class: inhibitors; AID 686978, 2013; DT40 Tdp1-/- hTDP1 cells, no CPT, ATP luminescence, 48 h; also: potency is read from the fitted curve at half-maximal effect; % is scaled to controls: 0 for no effect and ±100 for the full control effect; nearly all actives have a fitted effect of over 55% in size
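DT40 Tdp1-/-;hTDP1 cells, no CPT (DMSO vehicle only), 400 cells/well; compounds pin-transferred; ≥48 hr, 37 °C; CellTiter-Glo 30 min RT dark, luminescence read.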
HepG2 viability: kills HepG2 cells in TGF-b inhibitor counter-screen; HepG2 CAGA-GFP viability, ATP luminescence, 18 h; Potency, µM (series often up to 46.1 µM), inactives show at the top dose activity change, negative = cytotoxicity, hits mostly cytotoxic; hit rate 0.76% among 410,000; AID 588856; also: potency is read from the fitted curve at half-maximal effect
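CellTiter-Glo luminescence gave cytotoxicity after 18 hours at 37 degrees C. The cells were HepG2 CAGA-GFP in 1% FBS DMEM, stimulated with 500 pg/mL TGF-beta after compound addition. %Activity was normalised to no-cell wells (complete cell-killing) and DMSO (no toxicity), and curves were fitted and classified.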
TGFb SMAD3 inh: blocks TGF-b signaling; HepG2 CAGA-GFP TGF-b/SMAD3 reporter, GFP fluorescence, 18 h; TGF-beta stimulated, 500 pg/mL final; Potency, µM (top dose mostly 46.1 µM), without a hit: at the top dose activity, negative = inhibition, hits mostly inhibitors; hit rate 1.2% among 410,000; also: potency is read from the fitted curve at half-maximal effect; % is scaled to controls: 0 for no effect and ±100 for the full control effect; nearly all actives have a fitted effect of over 65% in size
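GFP signal (ex488/em500-530) from TGF-beta-stimulated HEPG2 CAGA-GFP cells, 500 pg/mL final, 18 h at 37 degrees C in DMEM plus 1% FBS, normalized to unstimulated and DMSO-stimulated controls.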
* = called active by the depositor; ? = inconclusive; nt = no result shown. Unless noted, calls follow the shape of the dose curve; as a rule, active = well fitted curve in the direction sought with a large enough effect; inconclusive = small, poorly fitted or top-dose-only effect, or another doubt; inactive = no such curve, though single readings can be large; an effect the other way counts as inactive or inconclusive.

SMILES	TDP1 cell CPT	IL1B secr inh	ASM inhibitor	TDP1 cell noCPT	HepG2 viability	TGFb SMAD3 inh
Clc1cccc(Cl)c1/C=C/c1ccn[nH]1	18µM*	-2	-3%	10µM*	-34%	-13%
CCc1c(C(=O)N/N=C/c2ccc(OCc3ccc(F)cc3)c(OC)c2)nnn1-c1nonc1N	23µM*	18	-10%	5.8µM*	-5%	-4%
COC(=O)C1=C(C)OC(N)=C(C#N)C1c1cccnc1 (stereo unspecified)	21µM*	5	5%	?	3%	-2%
O=C1/C(=C/c2ccccc2Cl)SC(=S)N1CCC(=O)N1CCCCC1CCO (stereo unspecified)	16µM*	?	-8%	10µM*	-26%	?
CCC(=O)NC(NC(=S)Nc1cccc2cccnc12)C(Cl)(Cl)Cl (stereo unspecified)	18µM*	5	-3%	15µM*	2%	-4%
Cc1ccc(S(=O)(=O)N2C3CCCCC3O[C@H]2CC(=O)Oc2ccccc2)cc1 (stereo partly specified)	?	22	nt	-30%	nt	nt
CCOc1ccc(CCNC(=O)c2cccc(Nc3nc4ccccc4nc3-n3nc(C)cc3C)c2)cc1OCC	-17%	nt	nt	-12%	1%	8%
O=C(NC1CC(=O)N(c2ccccc2)C1)C(c1ccccc1)c1ccccc1 (stereo unspecified)	?	nt	nt	?	-11%	-11%
CCc1ccccc1NC(=O)C1=CC(c2ccc3c(c2)OCO3)=NS(=O)(=O)N1C	?	nt	nt	-29%	-7%	-41%
Cc1ccc(C(=O)CSc2nc3ccccc3o2)cc1	2%	-54*	-2%	-5%	-3%	-16%
CC(=O)NCCC(=O)Nc1cc(S(=O)(=O)N2CCCCC2)ccc1N1CCN(C)CC1	-11%	-4	nt	-8%	0%	21%
O=C1c2ccccc2C(=O)N1CCCCN(C(=O)c1ccc(Cl)s1)c1ccc(Cl)cc1	?	-22	-6%	21µM*	25%	-2%
Cc1cccc(C)c1OCC(O)CN1CCN(c2ccccn2)CC1 (stereo unspecified)	4%	16	0%	-6%	4%	?
O=C(c1cc[n+]([O-])cc1)N1CCc2c([nH]c3ccccc23)C1c1ccccc1Cl (stereo unspecified)	-1%	4	-4%	-20%	1%	5%
CCOc1ccc(NC(=O)N2CCN(c3nnc(C)c4c(C)n(-c5ccccc5)nc34)CC2)cc1	-17%	nt	nt	-6%	0%	2%
COC(=O)c1cc(Br)ccc1N(Cc1cc(OC)cc(OC)c1)S(C)(=O)=O	?	-15	0%	16µM*	9%	10%
O=C(NNCC(O)COc1ccccc1)c1ccccc1 (stereo unspecified)	-23%	-6	1%	-7%	-1%	-3%
Cc1nn(C(=O)c2c(-c3ccccc3)noc2C)c(C)c1N=Nc1cc(C(F)(F)F)cc(C(F)(F)F)c1	-2%	35	-6%	-3%	-4%	-4%
CCN(CC)c1nc2c(c(=O)n(C)c(=O)n2C)n1CC(=O)c1ccccc1	?	43	-5%	23µM*	13%	0%
Nc1cc(=O)nc(SCC(=O)Nc2ccc(F)cc2)n1-c1ccccc1Cl	-23%	nt	nt	-24%	-3%	0%
O=C(CCCCCNC(=O)N1CCn2c1nc1ccccc12)N[C@H](C(=O)O)c1ccccc1	-6%	0	3%	-14%	-16%	1%
C/C(Cl)=C\Cn1c(NCCc2ccccc2)nc2c1c(=O)n(C)c(=O)n2C	0.65µM*	-52*	-9%	0.82µM*	-21%	-13%
CC(C)Oc1ccc(CN2CCCC(CO)(Cc3ccc(F)cc3)C2)cc1 (stereo unspecified)	?	-72*	1%	?	-37%	-26%
COc1cccc2cc(C(=O)NNC(=O)c3ccc(Br)cc3)c(=O)oc12	?	0	-4%	?	6%	8%
O=C(Nc1ccc2nccnc2c1)Nc1ccccc1Cl	18µM*	?	65%	15µM*	3%	3%
SMILES	TDP1 cell CPT	IL1B secr inh	ASM inhibitor	TDP1 cell noCPT	HepG2 viability	TGFb SMAD3 inh
COc1ccc(CCNC(=O)CNC(=O)c2nn(-c3ccc(OC)c(OC)c3)c(=O)c3ccccc23)cc1OC	-28%	-6	0%	9.2µM*	5%	8%
CCOC(=O)/C(C#N)=C1\Nc2ccccc2N=C1N(CC(C)C)CC(C)C	?	-59*	23%	18µM*	-28%	1%
CS(=O)(=O)N1CCC(N2CCN(Cc3ccccc3)C(=O)C2=O)CC1	5%	nt	nt	-14%	5%	-2%
O=C1C=CC(=O)N1c1ccc(OC(F)F)cc1	0.41µM*	-91*	3%	0.65µM*	-95%	?
CC(=O)CSc1nc(-c2ccccc2)[nH]c1S(=O)(=O)c1ccc(C)cc1	?	nt	nt	3.3µM*	-23%	-28%
Cc1ccc(S(=O)(=O)[N-]c2nc3ccccc3nc2-[n+]2cc(C)cc(C)c2)cc1	-4%	-4	-5%	25%	14%	29%
CCOC(=O)c1cc(OC(=O)c2cc(OC)c(OC)c(OC)c2)n(-c2ccccc2)n1	nt	nt	nt	nt	-6%	-5%
O=C(Nc1ccc2nn(-c3ccc(F)cc3)nc2c1)c1cccc2c(Cl)cccc12	10µM*	nt	nt	21µM*	2%	6%
COc1ccc(S(=O)(=O)N2CCOCC2)cc1C(=O)Nc1ccc(N2CCCCCC2)cc1	18µM*	0	-2%	18µM*	-11%	-4%
O=c1c2cc([N+](=O)[O-])ccc2sn1-c1ccccc1	4.6µM*	15	nt	2.9µM*	-7%	-12%
O=C(NCCCN1CCCC1=O)c1cc(-c2ccc(F)cc2)nc2ccccc12	?	5	5%	26µM*	2%	1%
Cc1cc(C)n(-c2ccc(C(=O)N3CCc4ccccc43)cc2)n1	?	?	2%	16µM*	-25%	-7%
Cc1ccc(NS(=O)(=O)c2ccc3c(c2)CCC(=O)N3)cc1	3%	-12	-11%	1%	-27%	17%
Cc1cc(-n2c(SCc3ccccc3F)nc3[nH]ncc3c2=O)ccc1Cl	?	nt	nt	16µM*	-108%	?
